Data from PubChem BioAssay (NCATS).
Where “and” joins values, the source holds several entries; their conditions need not be identical. Equal values may be shown once. Records with an inconclusive call do not appear. Calls of active or inactive are those of the source. Unless noted, calls follow the shape of the dose curve; as a rule, active = well fitted activation curve with a large enough effect; inconclusive = small, poorly fitted or top-dose-only effect; inactive = flat fitted curve, though single readings scatter.

experiment: qHTS assay to identify small molecules that stimulate interleukin-8 (IL-8) secretion (AID 651758; active = well fitted activation curve with a large enough effect in the signal ratio; the % refers to the signal ratio; also: 0% is about no effect); conditions: HTRF ratio (665/615); series mostly up to 92.2 µM
Method in brief: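 Secreted IL-8 measured by TR-FRET sandwich (cryptate and XL665 antibodies) from THP-1 cells exposed to compound overnight (16 hrs, 37 C).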

| SMILES | Potency |
| --- | --- |
| CC(C)Br | inactive |
| O=[N+]([O-])c1ccc(O)c([N+](=O)[O-])c1 | inactive |
| CC(C)[N+](=O)[O-] | inactive |
| O=C(O)c1cccc(Cl)c1 | inactive |
| Cc1cc(N=Nc2ccccc2C)ccc1N | inactive |
| CC(C)(COCC1CO1)COCC1CO1 (stereo not drawn) | inactive |

experiment: qHTS assay for environmental chemicals that activate the Aryl hydrocarbon Receptor (AhR) signaling pathway (AID 651777); conditions: 1A2-DRE human hepatoma cells, luciferase, 24 h; activation: active compounds read high; also: nearly all actives have a fitted effect of over 15% in size; also: potency is read from the fitted curve at half-maximal effect; as to activation: % of control where 0% means no effect
Method in brief: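 Measured luciferase activity, read 30 min after One-Glo addition at room temperature, from human hepatoma cells bearing a dioxin response element–CYP1A2 promoter reporter and exposed to compound for 24 hr at 37 C.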

| SMILES | activation | Potency |
| --- | --- | --- |
| Cc1ccc(OP(=O)(Oc2ccc(C)cc2)Oc2ccc(C)cc2)cc1 | 5.07% (inactive) and 5.6% (inactive) |  |
| Oc1c(Cl)c(Cl)cc(Cl)c1Cl | 0.522% (inactive) |  |
| Nc1ccc(Cc2ccc(N)c(Cl)c2)cc1Cl | 3.75% (inactive) |  |
| CN(C)c1ccc(N(C)C)cc1 | 12.9% (inactive) |  |
| Brc1ccc(Oc2ccc(Br)cc2Br)c(Br)c1 | 7.07% (inactive) |  |
| O=[N+]([O-])c1c(Cl)c(Cl)c(Cl)c(Cl)c1Cl | -0.0122% (inactive) and 2.68% (inactive) |  |
| CN1CSC(=S)N(C)C1 | -0.101% (inactive) and -0.0706% (inactive) |  |
| ClCC(Cl)Cl | 1.04% (inactive) |  |
| CC(C)Br | -0.85% (inactive) |  |
| O=[N+]([O-])c1ccc(O)c([N+](=O)[O-])c1 | 0.436% (inactive) |  |
| CC(C)[N+](=O)[O-] | 0.897% (inactive) |  |
| CCCC[N+](=O)[O-] | 0.218% (inactive) |  |
| Cc1cc(-c2cc(C)c(N)c(C)c2)cc(C)c1N |  | 10 µM (active) |
| Nc1cc(Cl)ccc1O |  | 44.7 µM (active) |
| CCN(N=O)C(N)=O | 0.0477% (inactive) |  |
| N#CC(Cl)(Cl)Cl | 0.19% (inactive) |  |
| CCCCC(CC)COC(=O)c1ccc(C(=O)OCC(CC)CCCC)c(C(=O)OCC(CC)CCCC)c1 (stereo not drawn) | -0.0808% (inactive) |  |
